Laboratory results: PubChem BioAssay AID1159580 (chemical genetic matrix, 2015)
Values joined by “and” are separate entries in the source; they are usually repeats but may differ in a detail not shown here. Identical values can stand only once. The campaign covered roughly 5,500 compounds. About 2,000 (36%) were called active. Inconclusive results (about 18%) are left out. No stated cut-off is given here; in the data, active means normalized growth mostly below about 0.91 (no sharp cut-off); inconclusive means no clear call, values can overlap the other calls; inactive means mostly above about 0.92. This is one part of the list.

Test: chemical genetic growth profiling, strain panel (AID 1159580);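 further: tested at 20 µM; growth read once vehicle control cultures reached saturation at 30 °C; 1 = growth at the plate median or of vehicle wells; lower values mean less growth of the strain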
Details: S. cerevisiae deletion strains, growth OD

Measured: normalized growth

CCOC(=O)[C@H](CCc1ccccc1)N[C@@H](C)C(=O)N1CCC[C@H]1C(=O)O
inactive: locus YAL021C, strain ccr4, active compounds read low 0.98 | locus YAL026C, strain drs2, active compounds read low 1 | locus YAL030W, strain snc1, active compounds read low 0.992 | locus YBL061C, strain skt5, active compounds read low 0.987 | locus YBR009C, strain hhf1, active compounds read low 1.01 | locus YBR021W, strain FUR4, active compounds read low 1.01 | locus YBR023C, strain chs3, active compounds read low 0.988 | locus YBR171W, strain sec66, active compounds read low 0.979 | locus YBR229C, strain ROT2, active compounds read low 1 | locus YBR231C, strain swc5, active compounds read low 1 | locus YBR279W, strain paf1, active compounds read low 0.973 | locus YCL011C, strain gbp2, active compounds read low 0.976 | locus YCL016C, strain dcc1, active compounds read low 0.969 | locus YCL029C, strain bik1, active compounds read low 1.02 | locus YCL061C, strain MRC1, active compounds read low 1.01 | locus YCL069W, strain vba3, active compounds read low 0.988 | locus YCR088W, strain abp1, active compounds read low 0.995 | locus YDL005C, strain med2, active compounds read low 0.995 | locus YDL035C, strain GPR1, active compounds read low 1.03 | locus YDL040C, strain nat1, active compounds read low 0.992 | locus YDL074C, strain BRE1, active compounds read low 1.02 | locus YDL101C, strain DUN1, active compounds read low 1.01 | locus YDL134C, strain PPH21, active compounds read low 1.01 | locus YDL185W, strain tfp1, active compounds read low 1.01 | locus YDL192W, strain arf1, active compounds read low 1.01 | locus YDR001C, strain nth1, active compounds read low 0.996 | locus YDR069C, strain doa4, active compounds read low 0.984 | locus YDR101C, strain arx1, active compounds read low 0.994 | locus YDR137W, strain rgp1, active compounds read low 0.988 | locus YDR159W, strain sac3, active compounds read low 0.937 | locus YDR162C, strain NBP2, active compounds read low 1.01 | locus YDR195W, strain ref2 0.981 | locus YDR297W, strain sur2, active compounds read low 1 | locus YDR318W, strain mcm21, active compounds read low 1.02 | locus YDR334W, strain swr1, active compounds read low 0.998 | locus YDR335W, strain msn5, active compounds read low 0.991 | locus YDR388W, active compounds read low 1.02 | locus YDR392W, strain spt3, active compounds read low 0.923 | locus YDR502C, strain sam2, active compounds read low 1.01 | locus YEL003W, strain gim4, active compounds read low 1 | locus YEL037C, strain rad23, active compounds read low 0.988 | locus YEL061C, strain CIN8 (second series), active compounds read low 0.999 | locus YEL061C, strain CIN8, active compounds read low 0.999 | locus YER015W, strain faa2, active compounds read low 1 | locus YER016W, strain bim1, active compounds read low 0.98 | locus YER110C, active compounds read low 1.02 | locus YER111C, strain swi4, active compounds read low 0.985 | locus YER155C, strain BEM2 (second series), active compounds read low 1.02 | locus YER155C, strain BEM2, active compounds read low 0.996 | locus YER167W, strain BCK2, active compounds read low 0.997 | locus YFR010W, strain ubp6, active compounds read low 1.01 | locus YGL078C, strain dbp3, active compounds read low 1.01 | locus YGL086W, strain mad1, active compounds read low 0.998 | locus YGL167C, strain pmr1, active compounds read low 0.99 | locus YGL173C, strain kem1, active compounds read low 0.995 | locus YGL227W, strain vid30, active compounds read low 0.996 | locus YGL240W, strain doc1, active compounds read low 0.985 | locus YGL248W, strain PDE1, active compounds read low 1 | locus YGL253W, strain hxk2, active compounds read low 0.987 | locus YGR078C, strain PAC10, active compounds read low 1.02 | locus YGR135W, strain pre9, active compounds read low 1.02 | locus YGR252W, strain gcn5, active compounds read low 1.05 | locus YHR013C, strain ard1, active compounds read low 0.967 | locus YHR027C, strain rpn1, active compounds read low 1.01 | locus YHR030C, strain SLT2, active compounds read low 0.998 and 1.03 | locus YHR079C, strain IRE1 (second series), active compounds read low 1.01 | locus YHR079C, strain IRE1, active compounds read low 1.05 | locus YHR094C, strain hxt1, active compounds read low 1.01 | locus YHR129C, strain ARP1, active compounds read low 0.998 | locus YHR142W, strain chs7, active compounds read low 0.98 | locus YHR200W, strain rpn10, active compounds read low 1.01 | locus YIL066C, strain RNR3, active compounds read low 1.01 | locus YIL073C, strain SPO22, active compounds read low 1.07 | locus YIL125W, strain kgd1, active compounds read low 1.01 | locus YIR030C, strain dcg1, active compounds read low 1.01 | locus YJL092W, strain hpr5, active compounds read low 1 | locus YJL095W, strain BCK1 (second series), active compounds read low 1 | locus YJL095W, strain BCK1, active compounds read low 1.02 and 1.03 | locus YJL115W, strain asf1, active compounds read low 0.989 | locus YJL129C, strain trk1, active compounds read low 0.954 | locus YJL134W, strain LCB3, active compounds read low 1 | locus YJL154C, strain vps35, active compounds read low 0.99 | locus YJL164C, strain tpk1, active compounds read low 0.98 | locus YJL166W, strain qcr8, active compounds read low 1 | locus YJL168C, strain set2, active compounds read low 1.01 | locus YJL187C, strain SWE1 (second series), active compounds read low 1.01 | locus YJR043C, strain POL32, active compounds read low 1.03 | locus YJR066W, strain TOR1, active compounds read low 0.985
